Measurements as given in PubChem BioAssay (NCI).
The panel holds about 83,000 compounds, 20% with a hit somewhere; the sample as a whole holds those more often.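 Plates (96-well) were seeded with cells, treated with compound at one concentration, and incubated for 48 hours before percent growth was determined.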 A number with no mark means an inactive call. The source made the active and inactive calls. How the source made its calls: active means growth percent below 10; inactive means the rest.

Tested on: HL-60(TB) leukemia
Test: NCI-60 one-dose screen, 48 h (100 = growth as untreated, 0 = no growth, -100 = all killed)
Conditions: 10 µM unless noted

Question: For `CCCCC(O)c1ccccc1` (centres undefined), which growth is on record?
Answer: The growth was 99.2%.

Question: For `C=CCn1cc(-c2nc3ccccc3s2)c2cc(-c3ccc4c5c(cccc35)C(=O)N(CCN3CCNCC3)C4=O)ccc21`, which growth is on record?
Answer: The growth was 103%.

Question: How did the growth turn out when `CS(=O)(=O)Nc1cc(-c2ccc3ncnc(Nc4ccc(F)c(Cl)c4)c3c2)ccc1Cl` was run?
Answer: Its growth is 65.3%.

Question: `CCOC(=O)c1c(NC(=O)c2cccc(C(F)(F)F)c2)sc2c(CN(C)C)c(O)ccc12` was tested. Which growth did it give?
Answer: Its growth is 16.3%.

Question: Which growth does the source give for `C#C[C@H](O)/C=C/CCCCCCC#C[C@H](O)CC[C@@H](O)C#CCCCCCC/C=C/[C@@H](O)C#C` here?
Answer: Its growth is -70.8% (active).

Question: How did the growth turn out when `C[N+]1(CCc2ccccc2)CCC(CCC2CC[N+](C)(CCc3ccccc3)CC2)CC1` (centres undefined) was run?
Answer: Its growth is 105%.

Question: Which growth does the source give for `Nc1ccc(C(=O)CSc2nc3ccccc3[nH]2)cc1` here?
Answer: The growth was 95.3%.

Question: How did the growth turn out when `C=C(C)[C@@H]1CC[C@]2(C)[C@H](CC=C3[C@@H]4CC(C)(C)CC[C@]4(C(=O)OC)CC[C@]32C)[C@@]1(C)CC/C(N)=N/O` was run?
Answer: The growth was 2.39% (active).

Question: For `COc1cccc(-c2nc3sccn3c2-c2ccnc(NCCNS(=O)(=O)c3ccc(C(F)(F)F)cc3)c2)c1`, which growth is on record?
Answer: Its growth is 14.9%.

Question: Which growth does the source give for `COc1cc(Nc2nc3ccccc3cc2C(=O)Nc2ccc(F)c(F)c2)cc(OC)c1OC` here?
Answer: Its growth is 19.8%.

Question: `C#CCNC(=O)[C@]1(C)CC[C@]2(C)CC[C@@H]3C(=CC[C@H]4[C@@]3(C)CC[C@H]3C(C)(C)C(=O)CC[C@]43C)[C@@H]2C1` was tested. Which growth did it give?
Answer: The growth was 56.2%.

Question: For `CC12O[C@H](C[C@@H](OC(=O)c3ccccc3)[C@H]1O)n1c3ccccc3c3c4c(c5c6ccccc6n2c5c31)C(=O)NC4=O`, which growth is on record?
Answer: Its growth is 96.9%.

Question: With `CC/C(=C(/c1ccc(OCCN(C)C)cc1)c1ccc(OC(=O)CCC(=O)c2c(C)[nH]c(/C=C3\N=C(c4ccc[nH]4)C=C3OC)c2C)cc1)c1ccccc1` as the compound, how does the growth read?
Answer: Its growth is 24.2%.

Question: Which growth does the source give for `O=[N+]([O-])c1cnc(Sc2ccncn2)s1` here?
Answer: Its growth is -20.2% (active).

Question: `COc1cc(/C=N/O)nc(-c2ccccn2)c1` was tested. Which growth did it give?
Answer: Its growth is -13.5% (active).

Question: With `C#CC(=O)/C=C/CCCCCCC#CC(=O)CCC(=O)C#CCCCCCC/C=C/C(=O)C#C` as the compound, how does the growth read?
Answer: The growth was -70.1% (active).

Question: Which growth does the source give for `CCOC(=O)c1c(-c2ccc(C)cc2)c(C#N)c(=O)n(-c2cccc(C(F)(F)F)c2)c1N` here?
Answer: Its growth is 102%.

Question: Which growth does the source give for `CC[C@]12C=CCN3CC[C@@]4(c5ccc(OC)cc5N(C)[C@H]4[C@@](O)(C(=O)OC)[C@@H]1OC(=O)CCC(=O)O[C@H]1CC[C@H]4[C@@H]5CCC6=CC(=O)CC[C@@H]6[C@H]5CC[C@]14C)[C@@H]32` here?
Answer: Its growth is -37.9% [100 µM] (active).

Question: `CCc1oc2ccccc2c1C(=O)c1cc(Br)c(O)c(Br)c1` was tested. Which growth did it give?
Answer: The growth was 53%.

Question: `COc1ccc(-c2nc3sc(C4CC4)nn3c2/C=C2/C(=O)Nc3ccc(OC)cc32)cc1` was tested. Which growth did it give?
Answer: Its growth is 97%.

Question: For `CCOC(=O)CCN(c1c(Cl)ssc1=O)C(C)C`, which growth is on record?
Answer: The growth was 101%.

Question: With `CN(C)CCC(=O)C1CC1` as the compound, how does the growth read?
Answer: Its growth is 93.9%.

Question: `C#CCN=C[C@]12CC[C@@H](C(=C)C)[C@@H]1[C@H]1CC[C@@H]3[C@@]4(C)CCC(=O)C(C)(C)[C@@H]4CC[C@@]3(C)[C@]1(C)CC2` was tested. Which growth did it give?
Answer: Its growth is -14.3% (active).

Question: With `CC[C@H](Nc1ncnc2nc[nH]c12)c1nc2cccc(F)c2c(=O)n1-c1ccccc1` as the compound, how does the growth read?
Answer: The growth was 66.8%.

Question: `CCNc1nc(O)c(/C=C2\C=Nc3ncccc32)s1` was tested. Which growth did it give?
Answer: Its growth is -22.4% (active).

Question: `COc1ccccc1-n1c(-c2sc(NC(C)=O)nc2C)n[nH]c1=S` was tested. Which growth did it give?
Answer: Its growth is 101%.

Question: How did the growth turn out when `NC(CCC(=O)NC(CS)C(=O)NCC(=O)O)C(=O)O` (centres undefined) was run?
Answer: The growth was 73.1%.

Question: Which growth does the source give for `Cc1ccc(S(=O)(=O)N/N=C2\CC3CCC2(C)C3(C)C)cc1` (centres undefined) here?
Answer: The growth was 116%.

Question: How did the growth turn out when `Cc1ccc(S(=O)(=O)NCCCNc2nccc(-c3c(-c4ccccc4)nc4sccn34)n2)cc1` was run?
Answer: The growth was -13.1% (active).

Question: Which growth does the source give for `CCN(CC)CCCC(Nc1c2ccc(Cl)cc2nc2ccc(OC)cc12)c1ccc(Cl)cc1` (centres undefined) here?
Answer: Its growth is -16.2% (active).

Question: `COc1ccc(/C=C/C(c2cc(OC)c(OC)c(OC)c2)n2ccnc2)cc1O` (centres undefined) was tested. Which growth did it give?
Answer: The growth was -36.6% (active).

Question: `CCOC(=O)C(c1ccccc1)N1C(=O)c2ccccc2C1=O` (centres undefined) was tested. Which growth did it give?
Answer: Its growth is 115%.

Question: How did the growth turn out when `Clc1ccc2c(c1)-c1ccccc1C1=NCCN12` was run?
Answer: The growth was 38.1%.

Question: For `Cc1cc2c(cc1C)N(C(=O)CCl)CC(=O)N2`, which growth is on record?
Answer: Its growth is 8.25% (active).

Question: Which growth does the source give for `COc1ccc(-c2nc(Nc3cc(C)[nH]n3)c3ccccc3n2)cc1` here?
Answer: Its growth is 41.4%.

Question: Which growth does the source give for `O=C(c1ccc(OCCN2CCCCC2)cc1)c1c(-c2ccc(O)cc2)sc2cc(O)ccc12` here?
Answer: Its growth is 76.8%.

Question: `O=C(NCCCCCCCNC(=O)OCc1ccc2c(Cl)cc(Cl)c(O)c2n1)OCc1ccc2c(Cl)cc(Cl)c(O)c2n1` was tested. Which growth did it give?
Answer: Its growth is -45.9% (active).

Question: Which growth does the source give for `COC(=O)c1oc2c(C(C)=O)c(OCCN3CCCCC3)ccc2c1C` here?
Answer: The growth was 110%.

Question: For `Clc1ccc(/C=C/c2nc(N3CCOCC3)c3nc(Cl)c(Cl)cc3n2)cc1`, which growth is on record?
Answer: Its growth is 98.4%.
